# This is part of a sample that, as a whole, favours compounds with a hit. Of some 83,000 tested, about 20% had one in any assay.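 The test compound was applied at a single concentration to cells in 96-well plates for 48 hours, and percent growth was recorded.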 Unmarked numbers belong to inactive results. Active and inactive are the calls of the source. How the source made its calls: active means growth percent below 10; inactive means the rest.
# Experiments:
# Test in all cases: NCI-60 one-dose screen, 48 h (100 = growth as untreated, 0 = no growth, -100 = all killed)
# Details in all cases: 10 µM
# [1] = test system: SR leukemia
# [2] = test system: RPMI-8226 leukemia
# [3] = test system: OVCAR-8 ovarian
# [4] = test system: OVCAR-5 ovarian
# [5] = test system: OVCAR-4 ovarian
# [6] = test system: SK-OV-3 ovarian
# [7] = test system: IGROV1 ovarian
# [8] = test system: OVCAR-3 ovarian
# [9] = test system: HS 578T breast
# [10] = test system: NCI/ADR-RES ovarian
# [11] = test system: T-47D breast
# [12] = test system: BT-549 breast
# [13] = test system: MDA-MB-435 melanoma
# [14] = test system: SW-620 colon
# [15] = test system: MCF7 breast
# [16] = test system: HCT-116 colon
# [17] = test system: HCC-2998 colon
# [18] = test system: KM12 colon
Compound,growth [1],growth [2],growth [3],growth [4],growth [5],growth [6],growth [7],growth [8],growth [9],growth [10],growth [11],growth [12],growth [13],growth [14],growth [15],growth [16],growth [17],growth [18]
Nc1ncc(-c2ccc(C(F)(F)F)cc2)c(NC2CCCCCC2)n1,60.3%,-8.42% (active),19.4%,53%,20%,76.1%,58.6%,14.5%,38.4%,56.9%,20.5%,48.3%,37.1%,37.4%,25%,26.3%,35.1%,31.6%
CCN(CC)CCOC(=O)c1ccc(NC(=O)Nc2cccc(Cl)c2)cc1,96.5%,103%,97.6%,105%,107%,102%,105%,97.6%,100%,97.5%,87.1%,92.9%,103%,104%,95%,95%,99.7%,98%
CCCN(CCC)CCCNC(=O)c1cc2c(-c3ccc(OC)c(OC)c3)nn(C)c2s1,4.41% (active),-10.5% (active),4.29% (active),69.5%,22.1%,24%,35.5%,-10.1% (active),11.5%,-8.48% (active),24.5%,13.7%,-24.5% (active),10.8%,11.2%,13.7%,67.2%,6.62% (active)
Oc1cc(O)c(Br)cc1Br,85.7%,99.4%,103%,107%,98.2%,107%,102%,110%,107%,105%,90.2%,93.8%,101%,105%,91.3%,97.3%,94.6%,101%
COc1ccc(-c2nc(-c3nc4ccc(C)cc4[nH]3)c3ccccn23)cc1,33.2%,-6.44% (active),6.19% (active),88.5%,44.1%,85.9%,36.5%,72.6%,74.7%,22.6%,19.3%,68.1%,62.9%,61.2%,35%,41.1%,–,–
N#CCC1CCCC1,81.6%,97.2%,98.9%,105%,95.7%,104%,118%,121%,106%,101%,101%,112%,91.2%,104%,92.8%,99.8%,104%,110%
COc1ccc(C(C)=O)cc1N1C(=O)C2C(C1=O)C1(c3ccccc3)C(=O)C2(c2ccccc2)C(c2ccc(C)cc2)=C1c1ccc(C)cc1 (configuration not stated),8.77% (active),17.2%,14.5%,55.7%,26.2%,32.2%,9.07% (active),21.4%,80.7%,12.7%,32.3%,38.4%,35.6%,27.1%,15.6%,24.3%,46.6%,–
COc1ccc(S(=O)(=O)Nc2cc(/C=C\c3cc(OC)c(OC)c(OC)c3)ccc2OC)cc1,10.2%,7.64% (active),9.01% (active),30.7%,34.4%,11.8%,13.6%,-19.8% (active),10.6%,11%,71.7%,26.9%,-37.9% (active),21.3%,-9.99% (active),4.3% (active),16%,-5.35% (active)
CCCc1c(CC)c(=N)c2ccccc2n1C,-27.5% (active),-17% (active),76.1%,100%,79.7%,91.3%,82.8%,85%,76.5%,78.6%,73%,81.8%,7.61% (active),57.8%,32%,27.7%,15.5%,–
COc1cc(-c2n/c(=C\c3c(O)[nH]c4ccccc34)cc3c2=Nc2ccccc2-3)cc(OC)c1OC,8.26% (active),25.5%,11.3%,46.4%,26.8%,-9.66% (active),44.3%,-16.6% (active),3.83% (active),4.78% (active),51.7%,6.59% (active),-7.06% (active),33.4%,3.28% (active),3.38% (active),-20.4% (active),5.99% (active)
CCN(CC)CCCOC(=O)Nc1ccccc1Cl,101%,97.3%,111%,110%,115%,111%,123%,124%,121%,107%,106%,111%,105%,102%,112%,113%,110%,111%
COc1ccc(-c2nsc3c2NC(=O)CC3c2cccc(Cl)c2)cc1 (configuration not stated),7.99% (active),12.4%,33.7%,32.8%,53.2%,3.46% (active),39.2%,11.4%,37.6%,15.7%,35.3%,36.5%,-12.2% (active),25.7%,17%,23.8%,43.5%,34.6%
CCOC(=O)CSC(=S)SCC(=O)OCC,84.8%,95.4%,93%,107%,97.4%,98.2%,117%,122%,106%,106%,89.6%,106%,94.9%,135%,88.7%,99.1%,105%,100%
COc1ccc(Cn2cc3c(c2-c2cc(OC)c(OC)c(OC)c2)CCc2cnoc2-3)cc1N,14.8%,25.7%,28%,52.4%,37.6%,2.09% (active),7.25% (active),1.74% (active),10.4%,6.71% (active),43.4%,26.3%,-37% (active),20.4%,16%,0.095% (active),-9.27% (active),1.77% (active)
CCCCOCCOCCOCc1cc2c(cc1Br)OCO2,100%,99.2%,97.8%,95.5%,105%,96.5%,89.6%,111%,108%,111%,88%,110%,108%,100%,90.2%,94.9%,108%,97.7%
O=C/C=C/c1ccc([N+](=O)[O-])cc1Cl,0.062% (active),82.1%,91.2%,115%,114%,104%,82.5%,108%,108%,101%,86.4%,106%,95.9%,90%,62.8%,2.9% (active),111%,95.6%
COCCOC(=O)NC(=O)Nc1ccc(/C(=N/O)c2ccc(Cl)cc2)cc1,8.7% (active),22.3%,4.12% (active),47.1%,43.7%,4.2% (active),30.9%,0.755% (active),34.4%,-3.69% (active),62.5%,50.9%,3.81% (active),29%,14.3%,4.17% (active),-1.35% (active),11.7%
